Source: PubChem BioAssay
An excerpt weighted towards active compounds, which were near 5.5% of everything screened.
Coupling enz: counter-screen for Giardia aldolase inhibitors: coupling enzyme system; AID 2472; hit rate 0.67% among 290,000; activity change, negative = inhibition, % at 58.2 µM, hits read low; coupling enzyme system counterscreen, AmpLite Red fluorescence; in the data active = activity change below about -30%
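Final compound at 57.5 uM, incubated 10 min at RT with coupling enzyme reagent (glyceraldehyde-3-phosphate), then 20 min with substrate and AmpLite Red detection. Fluorescence read at 525/598 nm; tests interference with the coupling assay, not aldolase inhibition.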
Giardia kill: Giardia lamblia killing | hit rate 0.15% among 340,000 | Giardia lamblia trophozoite viability | activity change, % at 7.66 µM, hits read low; in the data active = activity change below about -80%; inconclusive = between about -30% and that limit;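 note: parasites exposed to compound for two days anaerobically before the ATP read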
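Trophozoite viability was measured as ATP-dependent luminescence, read 15-30 min after reagent addition. Before that, parasites at 100 cells/well were exposed to compounds for 48 h, anaerobically, at 37 deg C.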
ELG1 DNA repair: inhibitors of ELG1-dependent DNA repair in HEK293T cells | HEK293T ELG1-luciferase reporter, luminescence, 16 h; DNA damage induced by 5-fluorouridine | Potency, µM (titrated, usually from 46.1 µM), inactives show at the highest dose activity change, negative = inhibition, most hits filed as inhibitors | hit rate 2.3% among 330,000; note: potency is the fitted concentration of half-maximal effect; nearly all actives have a fitted effect of over 55% in size
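Step one: seed 2,000 cells per well. Step two: pin-transfer compound or DMSO alongside 5-fluorouridine. Step three: incubate 16 hr, 37 °C, 5% CO2. Step four: add ONE-Glo, wait 30 min, read luminescence.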
Sfp PPTase inh: blocks B. subtilis Sfp PPTase activity. AID 1490. Biochemical Sfp PPTase activity, qHTS. hit rate 3.5% among 310,000. Potency, µM, without a hit: largest response in the series, negative = inhibition, actives largely listed as inhibitors;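 note: the enzyme is Sfp with the accession as filed and its product quenches rhodamine fluorescence; potency is the fitted concentration of half-maximal effect; 0% = enzyme reaction without inhibitor and -100% = no enzyme wells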
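Fluorescence-quenching assay: 15 nM Sfp-PPTase preincubated 15 min at room temperature with compound, then 5 uM rhodamine-CoA and 12.5 uM BHQ-2-labelled YbbR peptide added. Fluorescence (ex 525/em 598 nm) read at start and after 30 min; difference gives rate.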
Sfp PPTase conf: Sfp phosphopantetheinyl transferase inhibition, confirmation; Sfp PPTase enzymatic assay, qHTS titration; shares compounds with Sfp PPTase inh; hit rate 79% among 380; Potency, µM (titrated, usually from 114 µM), without a hit: at the highest dose activity change, negative = inhibition, usual class: inhibitors;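 note: potency is the fitted concentration of half-maximal effect; plate controls were uninhibited Sfp reaction for no effect and no enzyme control for full effect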
Target sequence (Q9F4F7 whole entry, looked up): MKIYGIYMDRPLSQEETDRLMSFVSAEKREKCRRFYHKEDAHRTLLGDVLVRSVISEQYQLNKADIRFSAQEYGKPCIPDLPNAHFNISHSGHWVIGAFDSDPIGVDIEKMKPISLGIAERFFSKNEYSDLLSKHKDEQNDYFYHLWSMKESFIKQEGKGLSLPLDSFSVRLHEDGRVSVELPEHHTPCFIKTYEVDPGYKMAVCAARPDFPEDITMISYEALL
Sfp gel assay: Blocks Sfp PPTase activity, gel read-out; shares compounds with Sfp PPTase inh; purified Sfp, gel-based phosphopantetheinylation read-out; Potency, µM, hits mostly inhibitors; hit rate 20% among 210;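 active = potency below 100 µM; inconclusive = dose-dependent response but potency above 100 µM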;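 note: band intensities scaled against SCH202676 control wells before curve fitting; potency is an IC50 for inhibitors of Sfp transfer activity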
Starred values were filed as active, the others as inactive; i = inactive; ? = inconclusive; · = no result shown; ! = not active in a repeat; [ ] = dose if it differs, or a comment. Unless noted, calls come from the whole dose curve; as a rule, active = well fitted curve in the direction sought with a large enough effect; inconclusive = small, poorly fitted or top-dose-only effect, or another doubt; inactive = no such curve, though single readings can be large; an effect the other way counts as inactive or inconclusive. Unless noted, % is set by controls: 0 for no effect and ±100 for the full control effect.

SMILES | Coupling enz | Giardia kill | ELG1 DNA repair | Sfp PPTase inh | Sfp PPTase conf | Sfp gel assay
c1ccc(Cc2nn3c(COc4ccccc4)nnc3s2)cc1 | 2 | 4 | 0% | 14µM* | 19µM* | ·
Cc1ccc(-n2c(CCC(=O)O)ccc2-c2cccs2)cc1 | 4 | -13 | 12% | 14µM* | 24µM* | ·
COCCNC(=O)c1c(N)sc2c1CCCC2 | -9 | · | ? | 14µM* | 37µM* | ·
Cc1ccnc(NC(=S)N2CCN(c3cccc(C(F)(F)F)c3)CC2)c1 | 0 | -15 | 13% | 2.5µM* | 15µM* | ·
Cc1cc(C(=O)CN2c3cccc4cccc(c34)S2(=O)=O)c(C)n1C | · | 3 | ? | · | · | ·
CC(NC(=O)CCCc1nnc2n(C)c(=O)c3sccc3n12)c1ccccc1 (configuration not stated) | -2 | 5 | -1% | 1% | · | ·
COc1ccc(C(=S)N2CCCC2)cc1 | 4 | -10 | -11% | 7% | · | ·
O=C(Cn1nc(-c2ccccc2)ccc1=O)N1CCCCC1 | 2 | 8 | 9% | 13% | · | ·
CCc1c(C)nc2cc(-c3ccc(OC)c(OC)c3)nn2c1N1CCCC1 | -8 | 6 | 13µM* | 6.3µM* | ? | ·
OC(C#Cc1ccccn1)c1cccs1 (configuration not stated) | -14 | -21 | ? | 18µM* | 47µM* | i
CC(C)(C)c1cc(/C=N/NC(=O)C[n+]2ccccc2)cc(C(C)(C)C)c1O | 1 | 11 | 0% | 8% | · | ·
O=C(Nc1cccnc1)Nc1cccc(F)c1 | 1 | -7 | ? | 20% | · | ·
O=C(OCc1ccccc1)N(CCF)c1cn(Cc2ccccc2)c(=O)n(Cc2ccccc2)c1=O | · | 10 | · | · | · | ·
Cc1ccc(SCC(=O)Nc2ccc(S(=O)(=O)Nc3ncccn3)cc2)cc1 | 9 | -16 | 2% | -15% | · | ·
Cc1ccc(-c2cc(C(=O)NCc3ccco3)c3ccccc3n2)s1 | -6 | -9 | -13% | 2.8µM* | 47µM* | ?
Cc1ccc2[nH]c(=O)c(CN(Cc3nnnn3C3CCCC3)C3CCCCC3)cc2c1 | 2 | -4 | 11% | -11% | · | ·
COc1cccc(NC(=O)CSC2=C(C#N)C(c3ccco3)C3=C(CCCC3=O)N2)c1 (configuration not stated) | 3 | 6 | -22% | 7.9µM* | 47µM* | i
COC(=O)c1c(N2C(=O)CC(Sc3ccccc3C(=O)O)C2=O)sc2c1CCCC2 (configuration not stated) | 18 | -5 | 2% | 1.6µM* | 33µM* | ·
COc1ccccc1/C=c1\sc2nc(-c3ccco3)nn2c1=O | 4 | -10 | 10% | 2µM* | 42µM* | ?
CCOC(=O)c1sc(=S)n(-c2ccccc2)c1C | 5 | -20 | 6% | 5% | · | ·
COc1cccc(CNc2ccc(F)c([N+](=O)[O-])c2)c1O | 0 | -2 | 7% | 12% | · | ·
Cc1ccc(-c2cc(C(=O)N3CCN(c4ncccn4)CC3)c3cc(Br)ccc3n2)o1 | -1 | 33 | ? | 7.9µM* | 4.7µM* | ·
CC(=O)N=c1sc(S(N)(=O)=O)nn1C | 2 | -15 | 7% | 25µM*! | 47µM* | i
Cn1c(/N=C/c2c(O)ccc3ccccc23)nc2ccccc21 | -79* | -6 | ? | 0.89µM* | -9% | ·
CC1CCCN(C(=O)c2ccc(Cl)c(S(=O)(=O)N3CCCCCC3)c2)C1 (configuration not stated) | · | 56 | ? | · | · | ·
O=C(NC(=S)Nc1ccc(CN2CCOCC2)cc1)c1cccc(F)c1 | 0 | -2 | 9% | -9% | · | ·
N#C/C(=C/c1ccc(N2CCOCC2)o1)c1ccc(Br)cc1 | · | 10 | ? | 2.8µM* | 12µM* | 6.2µM*
CC(NC(=O)c1sc2cc([N+](=O)[O-])ccc2c1Cl)C(C)(C)C (configuration not stated) | -3 | 3 | -3% | 7.9µM* | 0.53µM* | 0.69µM*
COc1cc(NC(=O)c2c(F)c(F)c(OC)c(F)c2F)ccc1NC(=O)c1cccs1 | · | -4 | -22% | 10% | · | ·
O=C(OCc1ccccc1)c1cccnc1 | · | · | · | 32µM* | 37µM* | ?
